# Structures can show the parent of a compound that is named as a salt. ± gives the standard deviation of the averaged measurements.
# Experiments:
# Experiment in all cases: cell viability (% of vehicle); higher = less cytotoxic
# Conditions in all cases: 10 µM; 72 h
# HCI01 = tested on: HCI01 (cells of a triple-negative basal-like breast cancer xenograft)
# HCI03 = tested on: HCI03 (cells of an ER-positive luminal breast cancer xenograft)
# HCI09 = tested on: HCI09 (cells of a triple-negative luminal androgen receptor type breast cancer xenograft)
# HCI11 = tested on: HCI11 (cells of an ER-positive luminal breast cancer xenograft)
# HCI13 = tested on: HCI13 (cells of an ER-positive luminal breast cancer xenograft)
# HCI16 = tested on: HCI16 (cells of a triple-negative basal-like breast cancer xenograft)
# UCD52 = tested on: UCD52 (cells of a triple-negative basal-like breast cancer xenograft)
# WHIM2 = tested on: WHIM2 (cells of a triple-negative basal-like breast cancer xenograft)
# WHIM30 = tested on: WHIM30 (cells of a triple-negative basal-like breast cancer xenograft)
# 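Further: PDX cells carrying CMV promoter-driven luciferase, viability read as total photon flux per second by IVIS imaging following D-luciferin, vehicle control 0.1% DMSO.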
SMILES,cell viability (HCI01),cell viability (HCI03),cell viability (HCI09),cell viability (HCI11),cell viability (HCI13),cell viability (HCI16),cell viability (UCD52),cell viability (WHIM2),cell viability (WHIM30)
Nc1nc(Cl)nc2c1ncn2C1CC(O)C(CO)O1 (centres undefined) [Cladribine],95.8 ± 7.4,118,94.6 ± 26,104,128 ± 34,58.3,110 ± 15,106 ± 34,78.8 ± 8.9
CCNC1(C(N)=O)CCN(c2ncnc3c2nc(-c2ccccc2Cl)n3-c2ccc(Cl)cc2)CC1.Cl,83 ± 14,86,39.3 ± 16,75,81 ± 13,92.1,63.4 ± 1.6,89.6 ± 5.2,109 ± 9.3
OCC(O)C(O)C(O)C(O)CO (centres undefined) [Sorbitol],89.2 ± 28,132,92.6 ± 8.6,84,102 ± 3.2,111,87.63 ± 0.58,86.6 ± 8.6,83.33 ± 0.53
COc1cc2c(cc1OC)C(=O)C(CC1CCN(Cc3ccccc3)CC1)C2.Cl (centres undefined) [Donepezil HCl],137 ± 8.8,89.9,113 ± 5,106,152.6 ± 0.61,147,66.1 ± 6.9,86.1 ± 4,107 ± 14
Nc1nc(=O)c2c([nH]1)NCC(CNc1ccc(C(=O)NC(CCC(=O)[O-])C(=O)[O-])cc1)N2C=O.O.O.O.O.O.[Ca+2] (centres undefined) [Leucovorin Calcium],104 ± 22,102,131 ± 55,83.9,108 ± 13,127,122 ± 2.5,67.9 ± 22,156 ± 29
c1cc(CN2CCCNCCNCCCNCC2)ccc1CN1CCCNCCNCCCNCC1 [Plerixafor (AMD3100)],99.4 ± 11,86.8,92.6 ± 9.3,84.7,85.1 ± 4.1,87.9,92.3 ± 9.7,73 ± 11,110 ± 12
COC(=O)C1CC2=CC(=O)CCC2(C)C23OC2CC2(C)C(CC[C@]24CCC(=O)O4)C13 (some centres undefined) [Epleremone],90.4 ± 5.2,105,100 ± 24,90.1,94.7 ± 9.2,116,100 ± 7.6,108 ± 4.6,114 ± 3.4
COC(=O)N(C)c1c(N)nc(-c2nn(Cc3ccccc3F)c3ncccc23)nc1N [Riociguat],122 ± 4.3,106,104 ± 5.6,114,94.87 ± 0.45,91.6,104 ± 2.9,97.2 ± 1.1,124 ± 14
CC(O)C1C(=O)N2C(C(=O)OCOC(=O)C(C)(C)C)=C(SC3CN(C4=NCCS4)C3)C(C)C12 (centres undefined) [Tebipenempivoxil],130 ± 21,110,142 ± 85,115,101 ± 34,89.7,97.2 ± 11,112 ± 53,133 ± 17
COc1ccc(C2(C#N)CCC(C(=O)O)CC2)cc1OC1CCCC1 (centres undefined) [Cilomilast],120 ± 9.7,114,89 ± 22,88.4,104 ± 9.8,146,103 ± 12,117 ± 8.9,113.9 ± 0.63
COCCCN1CCC(NC(=O)c2cc(Cl)c(N)c3c2OCC3)CC1 [Prucalopride],86.2 ± 8.4,134,99.9 ± 20,94.2,120 ± 13,122,89.3 ± 11,91.4 ± 9.2,123 ± 2.2
COc1ccc(C=Cc2cc(OC)c(OC)c(OC)c2)cc1OP(=O)([O-])[O-].[Na+].[Na+] [Fosbretabulin (Combretastatin A4 Phosphate (CA4P)) Disodium],185 ± 47,115,110 ± 35,115,41.7 ± 5.6,132,86 ± 16,111 ± 12,104 ± 5.7
COc1cc2c(cc1Cc1cccc(Cl)c1F)c(=O)c(C(=O)O)cn2C(CO)C(C)C (centres undefined) [Elvitegravir (GS-9137)],114 ± 56,86.7,41.2 ± 36,109,47.4 ± 7.1,124,77.8 ± 6.1,73.8 ± 7.4,159 ± 21
CC(C)(Oc1ccc(CCNC(=O)c2ccc(Cl)cc2)cc1)C(=O)O [Bezafibrate],108.4 ± 0.24,101,95.5 ± 17,104,97.3 ± 2.6,123,101 ± 8.8,112 ± 14,113 ± 6.7
CC(=CC(=O)OCCCCCCCCC(=O)O)CC1OCC(CC2OC2C(C)C(C)O)C(O)C1O (centres undefined) [Mupirocin],97.5 ± 17,129,86.5 ± 23,90.6,89.6 ± 9.9,101,84.2 ± 3.4,81.9 ± 12,113.3 ± 0.3
Cl.Nc1ncnc2nc[nH]c12 [Adenine HCl],124 ± 9.7,126,112 ± 4.7,117,87.7 ± 10,147,165 ± 5.9,106 ± 4.3,101 ± 7.6
Cc1ncc([N+](=O)[O-])n1CC(C)O (centres undefined) [Secnidazole],57.6 ± 32,133,82.6 ± 1.1,89.3,103 ± 11,114,79.3 ± 1.8,92.4 ± 20,149 ± 20
COc1ccc(C(=O)CC(=O)c2ccc(C(C)(C)C)cc2)cc1 [Avobenzone],74.2 ± 40,126,74.1 ± 8.4,83.5,76.7 ± 5.2,119,71 ± 1.6,106 ± 37,141 ± 12

SMILES,cell viability (HCI01),cell viability (HCI03),cell viability (HCI09),cell viability (HCI11),cell viability (HCI13),cell viability (HCI16),cell viability (UCD52),cell viability (WHIM2),cell viability (WHIM30)
Cl.Cl.NCCc1cnc[nH]1 [Histamine 2HCl],118 ± 14,129,105 ± 8.2,105,124 ± 16,111,87.8 ± 4.6,81.3 ± 5.9,122 ± 5.2
CN(C)CCc1c[nH]c2ccc(CS(=O)(=O)N3CCCC3)cc12.O=C(O)CC(O)C(=O)O [Almotriptan Malate],105 ± 5,132,103 ± 6,86.5,84.8 ± 7.8,144,87.7 ± 4.3,90.6 ± 0.17,134 ± 8
O=C(O)c1cccnc1 [Nicotinic Acid],97.2 ± 15,119,100 ± 20,87.3,112 ± 18,98.5,92.8 ± 2.8,84.3 ± 10,143.6 ± 0.45
Cc1ccc(-c2ncc(Cl)cc2-c2ccc(S(C)(=O)=O)cc2)cn1 [Etoricoxib],107 ± 4.3,118,85.1 ± 16,79.9,96.7 ± 2.1,141,77.3 ± 3.4,143 ± 16,116 ± 13
OCC(O)CN1CCN(c2ccccc2)CC1 (centres undefined) [Dropropizine],97.2 ± 14,129,89.7 ± 11,90.3,66 ± 10,94.3,98.7 ± 2.5,99.3 ± 20,101.7 ± 0.4
CC(C(=O)O)c1ccc2c(c1)[nH]c1ccc(Cl)cc12 (centres undefined) [Carprofen],175 ± 51,107,112 ± 6,95.3,102.2 ± 0.8,138,113 ± 3.4,152 ± 30,117.4 ± 0.51
"CCC(Nc1ncnc2nc[nH]c12)c1nc2cccc(F)c2c(=O)n1-c1ccccc1 (centres undefined) [CAL-101 (Idelalisib, GS-1101)]",91.6 ± 8.4,80.7,88.2 ± 19,76.8,51.9 ± 3.4,68.1,68.3 ± 3,62.8 ± 2.9,121.9 ± 0.48
COc1ccc(C2CNC(=O)C2)cc1OC1CCCC1 (stereo not drawn) [S- (+)-Rolipram],144 ± 9,152,94.4 ± 32,121,144 ± 31,136,99.5 ± 11,117.8 ± 0.47,134 ± 9.9
"CC1(C)SC2C(NC(=O)C(C(=O)[O-])c3ccccc3)C(=O)N2C1C(=O)[O-].[Na+].[Na+] (centres undefined) [Carbenicillin, Disodium Salt]",93 ± 4.2,92.6,94 ± 0.98,103,86.7 ± 1.1,105,85.4 ± 3.6,110 ± 17,115 ± 2
CC1(C)SC2C(NC(=O)C(N)c3ccccc3)C(=O)N2C1C(=O)O.O.O.O (centres undefined) [Ampicillin Trihydrate],138 ± 26,124,94.6 ± 8.1,110,143 ± 7.4,120,82 ± 7.2,103 ± 2.1,95.8 ± 2.6
CC(CN1c2ccccc2Sc2ccccc21)N(C)C (centres undefined) [Promethazine HCl],106 ± 15,90,75.8 ± 5.4,92.9,96.1 ± 3.6,107,73.3 ± 6.1,85 ± 17,114 ± 7.7
O=N[O-].[Na+] [Sodium Nitrite],104 ± 6.4,95.5,90.5 ± 4.7,91.5,55.8 ± 2.9,108,84 ± 5.8,114 ± 17,116 ± 21
OCCOCCN1CCN(C2=Nc3ccccc3Sc3ccccc32)CC1 [Quetiapine],122 ± 13,109,94.9 ± 23,94.1,116 ± 8.1,94.1,101 ± 4,104 ± 5.5,131 ± 13
CC(CCC(=O)O)C1CCC2C3C(O)CC4CC(O)CCC4(C)C3CCC12C (centres undefined) [Ursodiol],90.9 ± 70,150,100.8 ± 0.88,95.2,126 ± 9.4,124,89.82 ± 0.32,111 ± 9.3,155 ± 12
Cl.O=C(O)C=Cc1ccc(Cn2ccnc2)cc1 [Ozagrel HCl],72.6 ± 40,135,100 ± 10,99.5,126 ± 10,122,87.7 ± 1.4,93.3 ± 30,140 ± 2.3
CCN(CC)CCNC(=O)c1cc(Cl)c(N)cc1OC [Metoclopramide],112 ± 6.5,107,90.8 ± 17,94.6,121 ± 10,72.6,98.01 ± 0.093,88.4 ± 2.2,113 ± 27
Clc1ccccc1C(c1ccccc1)(c1ccccc1)n1ccnc1 [Clotrimazole],82.5 ± 21,70.8,55.1 ± 39,95.1,85.5 ± 21,79.8,79.6 ± 8.2,73.7 ± 16,125 ± 1
Cc1c(-c2cnccn2)ssc1=S [Oltipraz],89.2 ± 5.2,113,88.5 ± 4,66.1,89.8 ± 8.7,104,94.8 ± 9.3,91 ± 14,72.8 ± 2.9
